In the library only some 0.9% were active in any assay of this set; here they are far more common.
SRC3 TRFRET art: TR-FRET detection interference compounds, artefact control for PPARgamma SRC-3 recruitment agonists, biochemical, TR-FRET ratio | TR-FRET artefact counter-screen, PPARgamma/SRC-3 format; stronger effect = higher value | TR-FRET ratio at 8 µM | 0.39% of 99,000 active | AID 1048, 2008
PPARg SRC3 recr: PPARgamma agonists recruiting SRC-3 coactivator, primary screen, biochemical; Peroxisome proliferator-activated receptor gamma (Homo sapiens), P37231; biochemical PPARgamma/SRC-3 coactivator recruitment assay; activation, % at 8 µM; 0.26% of 200,000 active; AID 731, 2007; in the data active = activation above about 23%;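 note: 0% = DMSO and 100% = reference agonist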
Target sequence (P37231 whole entry, looked up): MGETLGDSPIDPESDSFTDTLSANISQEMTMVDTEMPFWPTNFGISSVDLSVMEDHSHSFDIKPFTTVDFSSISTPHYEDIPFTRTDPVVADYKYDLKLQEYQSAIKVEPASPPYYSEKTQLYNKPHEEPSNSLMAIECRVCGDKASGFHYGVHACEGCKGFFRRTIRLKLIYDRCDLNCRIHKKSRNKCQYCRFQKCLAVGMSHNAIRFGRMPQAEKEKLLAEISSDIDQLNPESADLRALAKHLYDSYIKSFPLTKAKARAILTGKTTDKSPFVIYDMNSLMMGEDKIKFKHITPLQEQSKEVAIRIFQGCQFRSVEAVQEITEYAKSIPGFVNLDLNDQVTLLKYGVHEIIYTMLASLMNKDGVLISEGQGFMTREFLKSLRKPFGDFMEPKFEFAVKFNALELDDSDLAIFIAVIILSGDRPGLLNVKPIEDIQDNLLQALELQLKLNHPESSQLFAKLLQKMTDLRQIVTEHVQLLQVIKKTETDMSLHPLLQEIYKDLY
SRC1 TRFRET art: TR-FRET detection interference compounds, primary screen, artefact control for PPARgamma SRC-1 recruitment agonists, biochemical, TR-FRET emission ratio; TR-FRET ratio at 8 µM; TR-FRET detection artefact counter-screen; stronger effect = higher value; 0.34% of 99,000 active; in the data active = TR-FRET ratio above about 2300
TR-FRET SRC-2 ct: TR-FRET signal artefacts, primary screen, artefact control for PPARgamma SRC-2 agonist project, biochemical; 0.4% of 200,000 active; TR-FRET ratio at 8 µM; TR-FRET artefact counter-screen; stronger effect = higher value
PPARg SRC2 recr: agonists of PPARg-SRC-2 recruitment, primary screen, biochemical, HTS | 0.34% of 200,000 active | PPARgamma LBD-SRC-2 recruitment | activation, % at 8 µM | AID 1032, 2008; in the data active = activation above about 22%;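 note: 0% = vehicle and 100% = reference agonist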
PPARg SRC1 recr: PPARgamma agonists recruiting SRC-1 coactivator, primary screen, biochemical. Peroxisome proliferator-activated receptor gamma (Homo sapiens), P37231. PPARgamma-SRC-1 coactivator recruitment biochemical assay. activation, % at 8 µM. 0.41% of 200,000 active. AID 631, 2007; in the data active = activation above about 19%;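 note: 0% = DMSO and 100% = reference agonist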
* marks the source's active call; other numbers are inactive results; . = not tested or not shown. Cut-off read from the data, not from the text of the source, unless noted: active = TR-FRET ratio above about 2000; inactive = the rest.

SMILES	SRC3 TRFRET art	PPARg SRC3 recr	SRC1 TRFRET art	TR-FRET SRC-2 ct	PPARg SRC2 recr	PPARg SRC1 recr
Cn1c(C(=O)NCc2ccco2)cc2c(=O)[nH]c3ccccc3c21	1309	0	2510*	1736	6	23*
CC(=O)c1ccc(NC(=O)COC(=O)c2ccccc2N=Nc2ccc(N(C)C)cc2)cc1	1886	4	2419*	1674	9	9
CCOC(=O)CCNC(=O)Nc1ccc2nc(C)n(Cc3cccc(Cl)c3)c(=O)c2c1	.	17	.	1989*	9	18
N=C(c1cccc([N+](=O)[O-])c1)N1CCCCC1	1684	1	1853	1626	8	2
CC1(C)Oc2ccc(C#N)cc2[C@@H](N2CCCC2=O)[C@@H]1O	1572	-4	1559	1357	3	0
O=C(N/N=C1\CCCc2c1[nH]c1ccc([N+](=O)[O-])cc21)c1ccncc1	1626	3	2152	1583	3	8
CC1CC(C)(C)NC(=S)N1CCCC(=O)N1CCN(c2ccccc2F)CC1 (configuration not stated)	1491	-3	2350*	1431	-6	11
CCc1ccc(N(CC(=O)Nc2ccccc2C(=O)N2CCOCC2)S(C)(=O)=O)cc1	1563	1	1709	1671	0	1
Cc1ccc(C)c(NC(=O)COC(=O)CC2c3ccccc3CCN2S(=O)(=O)c2ccc(F)cc2)c1 (configuration not stated)	1617	3	1755	1614	9	6
O=C(Nc1ccccn1)c1cc(-c2cccc(Cl)c2)nc2ccccc12	2298*	2	2351*	1804	5	14
COc1ccc(-c2c(C#N)c(C)nc3c2C(=O)c2ccccc2-3)cc1	.	-14	.	1442	-2	24*
COc1ccc(C2=NN(C(=S)Nc3ccccc3)C(c3ccccc3)C2)cc1 (configuration not stated)	1746	5	1987	1723	2	5
COc1ccc(C(=O)Nc2cc(-c3nn4c(C)nnc4s3)ccc2C)cc1	.	6	.	1579	5	4
Clc1ccc(-c2nnc3sc(-c4ccc(Br)o4)nn23)cc1	.	28*	.	1593	11	8
CN(C)N=C1c2cc(S(=O)(=O)N3CCOCC3)ccc2-c2ccc(S(=O)(=O)N3CCOCC3)cc21	1466	0	1845	1605	0	-1
CC(NC(=O)COc1ccccc1)C(c1ccccc1)N1CCN(C)CC1 (configuration not stated)	1665	1	2331*	1583	7	9
CC(NC(=S)Nc1ccc(S(=O)(=O)N2CCOCC2)cc1)C1CC2CCC1C2 (configuration not stated)	1719	3	2010	1556	6	8
O=C(Cc1cccs1)Nc1ccc(-c2nnc(-c3ccccc3)o2)cc1	.	3	.	1692	11	21*
Cc1cs/c(=N/C(=S)Nc2ccccc2)n1C	1745	5	1756	1497	6	4
COC(=O)c1[nH]c2cc(OC)c(OC)cc2c1NC(=O)Oc1ccccc1	.	28*	.	1534	10	4
O=C(NC(=S)N(CCCCO)C1CCCCC1)c1sc2ccccc2c1Cl	.	-1	.	1593	-2	0
C=CCN(C(=O)CNC(=O)c1cccs1)C(C(=O)NC1CCCCC1)c1cccnc1 (configuration not stated)	1439	-2	1668	1484	0	-4
COC(=O)c1ccc(C(=O)OC)c(NC(=O)CCC(=O)O)c1	.	-7	.	1558	3	7
CC1(C)Cc2c(C#N)c(SCc3ccccc3)nc(N3CCOCC3)c2CO1	.	-7	.	1710	2	11
COc1ccccc1OCCNC(=O)Cc1ccc(Cl)c(Cl)c1	1710	-2	1760	1339	2	2
SMILES	SRC3 TRFRET art	PPARg SRC3 recr	SRC1 TRFRET art	TR-FRET SRC-2 ct	PPARg SRC2 recr	PPARg SRC1 recr
CC(=O)Nc1ccc(OS(=O)(=O)c2ccc([N+](=O)[O-])cc2)cc1	1377	1	1634	1646	-5	-3
O=C(c1ccccc1)c1nn(-c2ccccc2)c2nnc(Cc3ccccc3)c(=O)n12	.	7	.	2100*	14	6
Cc1cc(NC(=O)CSc2ccc(-c3nc4cc(C)c(C)cc4[nH]3)cn2)no1	.	-16	.	1545	-9	2
CNC(=S)N1N=C(c2ccc(C)cc2)CC1c1ccc(Br)cc1 (configuration not stated)	.	2	.	2002*	6	4
Cc1c(C(=O)Nc2c(F)cccc2F)sc2ncnc(N3CCN(c4ccccc4)CC3)c12	2183*	3	2137	1813	5	4
Fc1ccc(CSc2ncnc3c2oc2ccccc23)cc1	1683	10	2218	1720	10	15
CCCNc1sc(S(=O)(=O)CCC)nc1S(=O)(=O)c1ccc(C)cc1	1584	1	1821	1657	8	-2
COc1ccc(NC(=O)CSc2ccc3c4c(cccc24)C(=O)c2ccccc2-3)cc1	.	43*	.	1589	-5	14
Oc1ccc(NCc2ccccc2OCc2ccccc2)cc1	1728	9	2043	2166*	29*	-10
COc1ccc(N2CCC(CNC(=O)Nc3ccccc3)C2)cc1 (configuration not stated)	.	8	.	1624	24*	6
CCC(=O)N(Cc1ccco1)c1nc(C(=O)Nc2ccc(Cl)cc2)c(C)s1	1762	3	2016	1971*	19	14
COc1ccc(C2=NN(C(=O)CN3CCCCC3)C(c3ccc(C)cc3)C2)cc1 (configuration not stated)	1434	1	1708	1498	1	2
Cc1ccc(NC(=O)c2c(Cl)nc3ccccn23)cc1	1630	-1	1956	1668	2	-6
CCc1ccc(CN(C)C(=O)CCc2nnc(CCc3cccc(OC)c3)o2)nc1	1791	8	1714	1738	13	4
COc1ccc(C2CC(c3ccccc3)=NN2C(=O)COC(=O)c2cccc(S(=O)(=O)N(C)C)c2)cc1 (configuration not stated)	2064*	8	2411*	2075*	5	6
CC(=O)N1CC(=O)N=C1SCC(=O)Nc1nc(-c2ccccc2)c(-c2ccccc2)s1	1929	10	2356*	1758	18	17
COc1ccc(-c2cc(=O)c3c(OC)c(OC)c(OC)c(OC)c3o2)cc1OC	1488	9	2007	1392	-3	5
COc1cc(C#N)c(NC(=S)N2CCOCC2)cc1OC	1717	6	2063	2021*	12	17
O=C(c1cc2sccc2n1Cc1ccccc1)N1CCN(c2nc3ccccc3s2)CC1	.	11	.	2570*	8	7
CSc1ccccc1-c1nnc(-c2ccc(Cl)cc2Cl)o1	.	7	.	1526	3	2
COc1ccc(CCN(Cc2nc3ccccc3c(=O)[nH]2)C(=O)c2ccco2)cc1OC	.	-1	.	1517	-1	20*
O=C(COC(=O)CCN1C(=O)c2cccc([N+](=O)[O-])c2C1=O)NCc1ccccc1	1749	1	1745	1993*	4	4

Screening results deposited in PubChem by The Scripps Research Institute Molecular Screening Center.
